Measurements as given in PubChem BioAssay (NCATS).
Records with an inconclusive call do not appear. Active and inactive are the calls of the source. Calls follow the shape of the dose curve; as a rule, active = well fitted curve in the direction sought with a large enough effect; inconclusive = small, poorly fitted or top-dose-only effect, or another doubt; inactive = no such curve, though single readings can be large; an effect the other way counts as inactive or inconclusive. Residues, ends and D or L forms follow the SMILES beside them. *: point of attachment. Cbz = O=C(OCc1ccccc1)*

Tests used:
[1] = target: Glutathione peroxidase 1 (Homo sapiens) (UniProt P07203); test: Primary qHTS Assay for Inhibitors of Recombinant Selenoprotein Glutathione Peroxidase 1 (GPX1) (AID 1845191); details: recombinant GPX1, GR-coupled NADPH fluorescence, 15 min; series mostly up to 48.8 µM; also: nearly all actives have a fitted effect of over 65% in size; also: potency is read from the fitted curve at half-maximal effect
In short: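 10 nM GPX1 + cpd, 30 min RT; start w/ 1 mM GSH, 0.5 mM cumene hydroperoxide, 0.5 mM NADPH, 100 nM GR, 0.01% BSA; buffer 50 mM Tris-HCl pH 7.5, 2 mM EDTA, 150 mM NaCl; Fl 340/450, 0 & 15 min.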

[2] = target: Phospholipid hydroperoxide glutathione peroxidase GPX4 (Homo sapiens) (UniProt P36969); test: Primary qHTS Assay for Inhibitors of Recombinant Selenoprotein Glutathione Peroxidase 4 (GPX4) (AID 1845192); details: recombinant GPX4, GR-coupled NADPH fluorescence, 15 min; series mostly up to 50 µM; also: nearly all actives have a fitted effect of over 65% in size; as to activity change, negative = inhibition: % is scaled to controls: 0 for no effect and ±100 for the full control effect
In short: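 NADPH consumption, followed by fluorescence at 340/450 nm between 0 and 15 min, reports GPX4 activity via coupled glutathione reductase (100 nM). Enzyme 200 nM was pre-exposed to compound 30 min; 0.5 mM cumene hydroperoxide and 1 mM GSH served as substrates.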

[3] = Quantitative High-Throughput drug screen in 47 multiple myeloma cell lines against the NCATS MIPE library collection: FR4_PLB cell viability assay (AID 1918924; also: nearly all actives have a fitted effect of over 35% in size; also: potency is read from the fitted curve at half-maximal effect); details: FR4_PLB myeloma cells viability, CellTiter-Glo ATP, 48 h; series mostly up to 45.8 µM
In short: (§1)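 Primary qHTS used for cherry-picking: cells at 500/well, library compounds for 48 h (37C, 5% CO2), luminescent ATP assay.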

[4] = Quantitative High-Throughput drug screen in 47 multiple myeloma cell lines against the NCATS MIPE library collection: Delta47_JCRB cell viability assay (AID 1918925; also: nearly all actives have a fitted effect of over 45% in size; also: potency is read from the fitted curve at half-maximal effect); details: Delta47 myeloma viability, CellTiter-Glo ATP, 48 h; series mostly up to 45.8 µM
In short: (§2)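 qHTS of the MIPE 4.0 collection: 500 myeloma cells/well, 48 h drug exposure at 37C in 5% CO2, then CellTiter-Glo for 5 min at room temperature before luminescence reading.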

[5] = Quantitative High-Throughput drug screen in 47 multiple myeloma cell lines against the NCATS MIPE library collection: EJM_DSMZ cell viability assay (AID 1918926; also: nearly all actives have a fitted effect of over 30% in size; also: potency is read from the fitted curve at half-maximal effect); details: EJM myeloma cell viability, CellTiter-Glo ATP, 48 h; series mostly up to 45.8 µM
In short: as §2

[6] = Quantitative High-Throughput drug screen in 47 multiple myeloma cell lines against the NCATS MIPE library collection: AMO1_DSMZ cell viability assay (AID 1918927; also: nearly all actives have a fitted effect of over 30% in size; also: potency is read from the fitted curve at half-maximal effect); details: AMO1 myeloma cells viability, CellTiter-Glo ATP luminescence, 48 h; series mostly up to 45.8 µM
In short: as §2

[7] = Quantitative High-Throughput drug screen in 47 multiple myeloma cell lines against the NCATS MIPE library collection: ARP1_JJKsccF8 cell viability assay (AID 1918928; also: nearly all actives have a fitted effect of over 40% in size; also: potency is read from the fitted curve at half-maximal effect); details: ARP1 myeloma cells viability, CellTiter-Glo ATP, 48 h; series mostly up to 45.8 µM
In short: (§3)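 Luminescence from CellTiter-Glo, taken after 5 min at room temperature, reports cellular ATP as viability. Cells (500 per well) had been treated 48 h at 37 °C with MIPE 4.0 compounds, scaled between DMSO and medium-only controls.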

[8] = Quantitative High-Throughput drug screen in 47 multiple myeloma cell lines against the NCATS MIPE library collection: ARD_JJKsccE7 cell viability assay (AID 1918929; also: potency is read from the fitted curve at half-maximal effect); details: ARD myeloma cell line viability, CellTiter-Glo, 48 h; series mostly up to 45.8 µM
In short: as §2

[9] = Quantitative High-Throughput drug screen in 47 multiple myeloma cell lines against the NCATS MIPE library collection: Karpas620_DSMZ cell viability assay (AID 1918959); details: Karpas620 myeloma viability, CellTiter-Glo ATP luminescence, 48 h; series mostly up to 45.8 µM; also: nearly all actives have a fitted effect of over 30% in size; also: potency is read from the fitted curve at half-maximal effect
In short: as §1

[10] = Quantitative High-Throughput drug screen in 47 multiple myeloma cell lines against the NCATS MIPE library collection: KMM1_JCRB cell viability assay (AID 1918960); details: KMM1 myeloma viability, CellTiter-Glo ATP luminescence, 48 h; series mostly up to 45.8 µM; also: nearly all actives have a fitted effect of over 30% in size; also: potency is read from the fitted curve at half-maximal effect;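 as to viability (% of DMSO): 100% = DMSO-treated cells and 0% = medium-only wells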
In short: as §3

[11] = Quantitative High-Throughput drug screen in 47 multiple myeloma cell lines against the NCATS MIPE library collection: KHM11_PLB cell viability assay (AID 1918962); details: KHM11 myeloma cell viability, CellTiter-Glo ATP luminescence, 48 h; series mostly up to 45.8 µM; also: nearly all actives have a fitted effect of over 35% in size; also: potency is read from the fitted curve at half-maximal effect
In short: as §1

[12] = Quantitative High-Throughput drug screen in 47 multiple myeloma cell lines against the NCATS MIPE library collection: JIM3_ECACC cell viability assay (AID 1918963; also: nearly all actives have a fitted effect of over 35% in size; also: potency is read from the fitted curve at half-maximal effect); details: JIM3 myeloma viability, CellTiter-Glo ATP, 48 h; series mostly up to 45.8 µM
In short: as §1

[13] = Quantitative High-Throughput drug screen in 47 multiple myeloma cell lines against the NCATS MIPE library collection: JIM1_ECACC cell viability assay (AID 1918964; also: potency is read from the fitted curve at half-maximal effect); details: JIM1 myeloma viability, CellTiter-Glo ATP luminescence, 48 h; series mostly up to 45.8 µM
In short: as §2

[14] = Quantitative High-Throughput drug screen in 47 multiple myeloma cell lines against the NCATS MIPE library collection: Karpas417_ECACC cell viability assay (AID 1918961); details: Karpas417 myeloma viability, CellTiter-Glo ATP luminescence, 48 h; viability (% of DMSO): at 45.8 µM (top of the series); also: potency is read from the fitted curve at half-maximal effect
In short: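 We plated 500 myeloma cells per well, pinned in MIPE 4.0 compounds, and incubated for 48 hours at 37C. ATP was then quantified with CellTiter-Glo, with DMSO and media-only wells defining 100% and 0%.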

Chain of Phospholipid hydroperoxide glutathione peroxidase GPX4 (Homo sapiens) (P36969 whole entry, looked up): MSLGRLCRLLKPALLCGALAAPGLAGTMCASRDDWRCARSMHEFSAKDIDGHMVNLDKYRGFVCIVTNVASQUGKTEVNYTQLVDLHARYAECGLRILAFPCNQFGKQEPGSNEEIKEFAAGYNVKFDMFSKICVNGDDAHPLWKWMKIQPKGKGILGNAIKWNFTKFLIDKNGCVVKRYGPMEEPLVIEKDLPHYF
Chain of Glutathione peroxidase 1 (Homo sapiens) (P07203 whole entry, looked up): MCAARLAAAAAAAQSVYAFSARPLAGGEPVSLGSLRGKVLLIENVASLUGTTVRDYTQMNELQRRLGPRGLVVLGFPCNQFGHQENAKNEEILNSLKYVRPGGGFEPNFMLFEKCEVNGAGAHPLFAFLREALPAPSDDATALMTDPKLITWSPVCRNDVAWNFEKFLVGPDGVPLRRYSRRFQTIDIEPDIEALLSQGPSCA

C[C@H](NC(=O)Cc1cc(F)cc(F)c1)C(=O)N[C@H](C(=O)OC(C)(C)C)c1ccccc1
inactive: Potency [1] | Potency [2] | Potency [3] | Potency [4] | Potency [5] | Potency [6] | Potency [7] | Potency [8] | Potency [9] | Potency [10] | Potency [11]

C=Cc1c(C)c2cc3nc(cc4[nH]c(cc5nc(cc1[nH]2)C(C)=C5CCC(=O)O)c(CCC(=O)OC)c4C)[C@@]1(C)C3=CC=C(C(=O)OC)[C@H]1C(=O)OC
inactive: Potency [1] | Potency [2]
active: Potency [3] 662 nM | Potency [4] 132 nM | Potency [5] 37.2 nM | Potency [6] 93.5 nM | Potency [8] 296 nM | Potency [9] 187 nM | Potency [10] 187 nM | Potency [11] 526 nM | Potency [12] 418 nM | Potency [13] 148 nM

CC(C)C[C@@H](C=O)NC(=O)[C@H](CC(C)C)NC(=O)[C@H](CC(C)C)NC(=O)OCc1ccccc1 (Cbz-Leu-Leu-Leu-aldehyde)
active: Potency [3] 590 nM | Potency [4] 105 nM | Potency [5] 833 nM | Potency [6] 105 nM | Potency [8] 105 nM | Potency [9] 148 nM | Potency [10] 83.3 nM | Potency [11] 187 nM | Potency [12] 526 nM | Potency [13] 209 nM
inactive: Potency [1] | Potency [2]

N#CNC(=NCCCCCCOc1ccc(Cl)cc1)Nc1ccncc1
inactive: Potency [1] | Potency [2]
active: Potency [3] 20900 nM | Potency [4] 18700 nM | Potency [5] 16600 nM | Potency [6] 18.7 nM | Potency [7] 6.6 nM | Potency [8] 46.9 nM | Potency [9] 1.9 nM | Potency [10] 5.9 nM | Potency [13] 29.6 nM

NC(=O)N1CCC(CC(=O)N2CCC([C@H]3c4ncc(Br)cc4CCc4cc(Cl)cc(Br)c43)CC2)CC1
active: Potency [3] 20900 nM | Potency [4] 8330 nM | Potency [5] 20900 nM | Potency [6] 7430 nM | Potency [7] 13200 nM | Potency [8] 2090 nM | Potency [9] 14800 nM | Potency [10] 18700 nM | Potency [14] 10500 nM | Potency [11] 37.2 nM | Potency [12] 18700 nM | Potency [13] 5900 nM
inactive: Potency [1] | Potency [2]

NC[C@H]1O[C@H](O[C@H]2[C@@H](O)[C@@H](O[C@H]3O[C@H](CO)[C@@H](O)[C@H](N)[C@@H]3O)[C@H](N)C[C@@H]2N)[C@H](N)C[C@H]1O
inactive: outcome [1] inactive [at 9.52 µM] | activity change, negative = inhibition [2] -9.51% [at 9.73 µM] | Potency [3] | Potency [4] | Potency [5] | Potency [6] | Potency [7] | Potency [8] | Potency [9] | Potency [10] | Potency [12]

NC(=O)Nc1sc(-c2ccc(F)cc2)cc1C(N)=O
active: Potency [3] 2350 nM | Potency [4] 187 nM | Potency [5] 1870 nM | Potency [6] 132 nM | Potency [7] 2960 nM | Potency [8] 296 nM | Potency [9] 1480 nM | Potency [10] 209 nM | Potency [14] 74.3 nM | Potency [11] 833 nM | Potency [12] 4690 nM | Potency [13] 74.3 nM
inactive: Potency [1] | Potency [2]

Cn1cnc(=N)c2[nH]cnc21
active: Potency [3] 148 nM | Potency [4] 132 nM | Potency [5] 526 nM | Potency [6] 83.3 nM | Potency [7] 118 nM | Potency [8] 105 nM | Potency [9] 296 nM | Potency [10] 132 nM | Potency [14] 23.5 nM | Potency [11] 372 nM | Potency [12] 1050 nM | Potency [13] 93.5 nM
inactive: Potency [1] | Potency [2]

CN(C)c1ccc(C(=O)NCCCCCCC(=O)NO)cc1
active: Potency [3] 132 nM | Potency [4] 590 nM | Potency [5] 1870 nM | Potency [6] 235 nM | Potency [7] 743 nM | Potency [8] 332 nM | Potency [9] 743 nM | Potency [10] 105 nM | Potency [14] 132 nM | Potency [11] 1660 nM | Potency [12] 2960 nM | Potency [13] 93.5 nM
inactive: Potency [1] | Potency [2]

CCS(=O)(=O)Nc1ccc2[nH]c(O)c(C(=Nc3ccc(CN4CCCCC4)cc3)c3ccccc3)c2c1
active: Potency [3] 18700 nM | Potency [4] 52.6 nM | Potency [5] 6620 nM | Potency [6] 148 nM | Potency [7] 743 nM | Potency [8] 469 nM | Potency [9] 1480 nM | Potency [10] 3720 nM | Potency [14] 105 nM | Potency [11] 418 nM | Potency [12] 209 nM | Potency [13] 59 nM
inactive: Potency [1] | Potency [2]

Cc1cc(O)c2c(c1)C(=O)c1cccc(O)c1C2=O
active: Potency [1] 8170 nM | viability (% of DMSO) [14] 136%
inactive: Potency [2] | Potency [3] | Potency [4] | Potency [5] | Potency [6] | Potency [8] | Potency [9] | Potency [10] | Potency [12]

C=CC(=O)N1CCc2ccc(-n3c(=O)ccc4cnc5ccc(-c6cnn(C)c6)cc5c43)cc21
inactive: Potency [1] | Potency [2]
active: Potency [3] 1660 nM | Potency [4] 935 nM | Potency [5] 3720 nM | Potency [6] 2960 nM | Potency [7] 1050 nM | Potency [8] 833 nM | Potency [9] 3720 nM | Potency [10] 833 nM | Potency [14] 935 nM | Potency [11] 526 nM | Potency [12] 2960 nM | Potency [13] 1870 nM
